Most compounds without a hit are left out; they make up all but 10% or so of the library.
HP1b chromo inh = HP1-beta chromodomain-methylated histone interaction inhibition; P83916; AlphaScreen HP1-beta / biotin-H3K9me3 peptide binding; Potency, µM (highest dose often 114 µM), inactives show at the top dose activity change, negative = inhibition, actives largely listed as inhibitors; actives 0.56% (n = 390,000); AID 540317; note: nearly all actives have a fitted effect of over 70% in size
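AlphaScreen: HP1-beta (50 nM) preformed 30 min with biotin-H3(1-18)K9me3 peptide (50 nM) in PBS pH 7.4, 0.01% Tween-20. Compound added for 30 min at RT, then streptavidin donor/nickel chelate acceptor beads (10 ug/mL) for 30 min.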
JMJD2A Tudor inh = blocks the human JMJD2A Tudor domain; O75164; AlphaScreen JMJD2A-Tudor / H3K4me3 peptide binding; Potency, µM (highest dose often 114 µM), for inactives: at the top dose activity change, negative = inhibition, actives largely listed as inhibitors; actives 4.4% (n = 390,000); AID 504339; note: % is set by controls: 0 for no effect and ±100 for the full control effect; nearly all actives have a fitted effect of over 50% in size
G9a block = inhibitors of human histone lysine methyltransferase G9a. Q96KQ7. Potency, µM (doses to about 102 µM), for the others: top-dose activity, negative = inhibition, most hits filed as inhibitors. actives 8.8% (n = 350,000). AID 504332. G9a H3K9 monomethylation, AlphaScreen, 2 h; note: % is set by controls: 0 for no effect and ±100 for the full control effect; nearly all actives have a fitted effect of over 75% in size
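G9a (20 nM) was preincubated 15 min with compound, then reacted 2 h at room temperature with 500 nM biotin-H3K9 peptide and 20 µM SAM. Monomethyl-H3K9 detected by AlphaScreen using anti-H3K9me1 antibody.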
BAZ2B inh = BAZ2B (human) inhibition. AlphaScreen BAZ2B-H3K14Ac peptide displacement. Potency, µM (top dose mostly 114 µM), inactives show at the highest dose activity change, negative = inhibition, usual class: inhibitors. actives 4.4% (n = 360,000); note: % is set by controls: 0 for no effect and ±100 for the full control effect; nearly all actives have a fitted effect of over 60% in size
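Complex of BAZ2B and biotin-H3K14Ac (50 nM apiece) forms over 30 min at RT, then faces library compounds up to 110 uM for another 30 min; AlphaScreen beads added, 20 min dark incubation, luminescence read.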
GLS inh = inhibitors of human glutaminase (GLS); Potency, µM (highest dose often 45.5 µM), inactives show top-dose activity change, negative = inhibition, usual class: inhibitors; actives 0.21% (n = 410,000); AID 624170; GLS enzymatic activity, qHTS titration; note: % is set by controls: 0 for no effect and ±100 for the full control effect
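Enzyme dispensed in phosphate buffer (45 mM, pH 8.2, 0.02% Tween-20), compounds pinned in, then 1 mM L-glutamine solution and the glutamate oxidase–HRP–Amplex Red mix added; fluorescence read immediately and again after 30 min at room temperature.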
Numbers without * were called inactive; [ ] = another dose, or the depositor's remark. Calls come from the whole dose curve; as a rule, active = well fitted curve in the direction sought with a large enough effect; inconclusive = small, poorly fitted or top-dose-only effect, or another doubt; inactive = no such curve, though single readings can be large; an effect the other way counts as inactive or inconclusive. Potency is the fitted concentration of half-maximal effect.

Results for C/C=C\C(=O)Nc1cccc(C2=NOC3(C2)C[C@H](C(N)=O)N(C(=O)/C=C/CC)C3)c1 (stereo partly specified) ?
HP1b chromo inh: 18.4%; JMJD2A Tudor inh: -17.0%; G9a block: 10.3%[59 µM]; BAZ2B inh: 3.6%; GLS inh: 0.5%

How did O=C(CCc1nc2sc3c(c2c(=O)[nH]1)CCCC3)NCCc1ccccc1 do in these assays?
HP1b chromo inh: 3.9%; JMJD2A Tudor inh: -20.0%; G9a block: inconclusive; BAZ2B inh: inconclusive; GLS inh: 3.8%

How did COc1ccc(Cl)cc1NC(=O)C(C)n1nnc2sc3c(c2c1=O)CCCC3 (stereo unspecified) do in these assays?
HP1b chromo inh: 9.0%; JMJD2A Tudor inh: -32.7%; G9a block: 14.1µM*; BAZ2B inh: -18.6%; GLS inh: -0.6%

What do the screens show for `O=C(CCCCn1cnc2c(=S)nc[nH]c21)Nc1ccc(C(=O)O)c(O)c1`?
HP1b chromo inh: 70.8µM*; JMJD2A Tudor inh: 2.82µM*; GLS inh: -2.9%

How did CCCNC(=O)C1(C)CCCN(C(=O)CN2C(=O)c3ccccc3C2=O)C1 (stereo unspecified) do in these assays?
GLS inh: 3.9%

Results for Cc1cc(NC(=O)c2cccn2-c2nnc(N3CCCCC3)s2)ccc1Br ?
HP1b chromo inh: 8.1%; JMJD2A Tudor inh: inconclusive; G9a block: -24.1%[59 µM]; BAZ2B inh: 70.8µM*; GLS inh: 3.1%

Results for Cc1cc(C)c(OCC(O)CN2CCN(C(=O)c3ccccc3)CC2)c(C)c1 (stereo unspecified) ?
HP1b chromo inh: inconclusive; JMJD2A Tudor inh: 22.4µM*; G9a block: 20µM*; BAZ2B inh: inconclusive; GLS inh: 5.7%

What do the screens show for `CNc1ncncc1-c1ccccc1C`?
G9a block: 20.4%[0.501 µM]

Results for Cc1cccc2nc(-c3ccco3)c(Nc3ccc4c(c3)OCCO4)n12 ?
HP1b chromo inh: inconclusive; JMJD2A Tudor inh: 56.2µM*; G9a block: inconclusive; BAZ2B inh: 35.5µM*; GLS inh: -1.6%

How did CC(C)C1OC2(C)OC(=N)C1(C#N)C(C#N)(C#N)C2c1ccccc1 (stereo unspecified) do in these assays?
HP1b chromo inh: 21.7%; JMJD2A Tudor inh: -16.7%; G9a block: 0.3%[59 µM]; BAZ2B inh: -3.7%; GLS inh: inconclusive

What do the screens show for `O=C(/C=C\c1ccccc1OC(=O)c1ccccc1F)c1cc2ccccc2o1`?
HP1b chromo inh: -12.8%; JMJD2A Tudor inh: -35.7%; G9a block: 44.7µM*; BAZ2B inh: -31.0%; GLS inh: 3.5%

How did Cc1ccccc1Nc1c(-c2ccc(N3CCOCC3)cc2)nc2ccc(Cl)cn12 do in these assays?
HP1b chromo inh: 12.4%; JMJD2A Tudor inh: inconclusive; G9a block: inconclusive; BAZ2B inh: -38.9%; GLS inh: -2.7%

How did CN1CCN(c2ccc(-c3cccc(NC(=O)COc4ccc(Cl)cc4)c3)nn2)CC1 do in these assays?
HP1b chromo inh: -14.1%; JMJD2A Tudor inh: -33.8%; G9a block: 50.1µM*; BAZ2B inh: -9.8%; GLS inh: -0.6%

How did COc1ccc(OCCCN2CCCCCC2)cc1 do in these assays?
HP1b chromo inh: 14.6%; JMJD2A Tudor inh: inconclusive; G9a block: 14.9%[2.33 µM]; BAZ2B inh: -36.4%; GLS inh: -2.0%

Results for CCCc1nnc(NC(=O)CCC(=O)N2CCN(CCn3c(C)ccc3C)CC2)s1 ?
HP1b chromo inh: 14.4%; JMJD2A Tudor inh: -3.2%; G9a block: 70.8µM*; BAZ2B inh: -10.2%; GLS inh: -20.9%

What do the screens show for `Cc1nc(N)nc2c1CCCC2`?
HP1b chromo inh: 24.0%; JMJD2A Tudor inh: -6.1%; G9a block: 4.1%[59 µM]; BAZ2B inh: -4.0%; GLS inh: 0.1%

How did COc1ccccc1NS(=O)(=O)c1cccc(C(=O)NCC(c2cccs2)N2CCOCC2)c1 (stereo unspecified) do in these assays?
HP1b chromo inh: 36.8%; JMJD2A Tudor inh: -19.9%; G9a block: -9.2%[12.7 µM]; BAZ2B inh: 5.2%; GLS inh: 0.8%

High-throughput results from PubChem.
